B2AR arrestin ag – agonists recruiting beta-arrestin to human beta2-adrenergic receptor; AID 1347077; Potency, µM (top dose mostly 46.1 µM), usual class: activators; HTLA Tango cells, beta-arrestin recruitment, luciferase luminescence, 18 h; 44,000 tested, under 10 active
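Tango cell line, 1% FBS DMEM; cpd titration up to 46 microM; 18 hr, 37 degrees C, 5% CO2. Luciferin/ATP substrate mix added, 15 min RT, luminescence. %Activity, CRC fitting, curve-class categorization.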
GALK inh – GALK (human) enzyme inhibition. P51570. recombinant GALK, Kinase-Glo ATP luminescence, 1 h. Potency, µM (highest dose often 57.5 µM), hits mostly inhibitors. 44,000 tested, under 10 active
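Luminescent ATP-depletion readout (Kinase-Glo Plus, 10 min) after 1 h RT reaction of 5 nM GALK, 35 uM ATP, 100 uM galactose, pH 8.0 HEPES buffer. Decreased kinase activity scored as inhibition.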
TSG101-PTAP inh – blocks PTAP binding to human TSG101, validation | Potency, µM (series often up to 115 µM), most hits filed as inhibitors | Fluorescence polarization, FITC-PTAP peptide/Tsg101, 20 min | AID 1347069 | 44,000 tested, under 10 active
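FITC-labeled PTAP peptide (50 nM final) binding to Tsg101 binding domain (10 uM final) read by fluorescence polarization after 20 min at r.t. in HEPES pH 7.5 buffer. Actives by CRC class, <25 µM.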
GALC G270D act – galactocerebrosidase G270D activity enhancement, cell-based | P54803 | 145M-Twi-hGALC-G270D cells (Twitcher mouse brain line with human GALC G270D), HMU-beta-Gal fluorescence, 48 h | Potency, µM (highest dose often 57.5 µM), usual class: activators | 45,000 compounds, 0.1% hits | AID 1159614; also: nearly all actives have a fitted effect of over 65% in size
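Mutant human GALC (G270D), stably expressed in a Twitcher mouse brain cell line lacking endogenous GALC, is measured in live-treated cells via 6-hexadecanoylamino-4-methylumbelliferyl-β-galactoside hydrolysis (0.1 mM final, pH 5.2) with fluorescent detection.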
Of the large screens only hits and unclear results are named; the others gave an inactive call. This is a sample that favours compounds with a hit; in the whole collection about 0.17% have one here. Calls follow the shape of the dose curve; as a rule, active = well fitted curve in the direction sought with a large enough effect; inconclusive = small, poorly fitted or top-dose-only effect, or another doubt; inactive = no such curve, though single readings can be large; an effect the other way counts as inactive or inconclusive.

CC(CNc1nc2ccccc2c2nc(-c3ccccc3)nn12)c1ccccc1 (stereo not drawn)	GALC G270D act 25µM
O=C(O)CCCC[P+](c1ccccc1)(c1ccccc1)c1ccccc1	none (no result: B2AR arrestin ag, GALK inh, TSG101-PTAP inh)
CCc1ccccc1-n1c(N)c(C(=O)OC)c2nc3ccccc3nc21	GALC G270D act 25µM
NC1[C@H]2CN(c3nc4c(cc3F)c(=O)c(C(=O)O)cn4-c3ccc(F)cc3F)C[C@@H]12 (stereo partly drawn)	none (no result: B2AR arrestin ag, GALK inh, TSG101-PTAP inh)
c1ccc(CNc2nc3ccccc3c3nc(-c4ccccc4)nn23)cc1	none
CC(C)NC(=O)c1ccc(C=O)cc1	none (no result: B2AR arrestin ag, GALK inh, TSG101-PTAP inh)
CCS(=O)(=O)c1ccc(OC)c(C(=O)OC)c1	none (no result: B2AR arrestin ag, GALK inh, TSG101-PTAP inh)
CCc1cc2cc(OC)c(OC)cc2c(Cc2ccccc2)n1	none (no result: B2AR arrestin ag, GALK inh, TSG101-PTAP inh)
OC1(c2ccc(Cl)cc2)CCNCC1	none (no result: B2AR arrestin ag, GALK inh, TSG101-PTAP inh)
CC(CCO)Nc1nc2c(c(=O)n(C)c(=O)n2C)n1Cc1ccc(Br)cc1 (stereo not drawn)	GALC G270D act 22µM
CNC(=O)c1cnn(-c2nc(N)c3ncn([C@@H]4O[C@H](CO)[C@@H](O)[C@H]4O)c3n2)c1	none (no result: B2AR arrestin ag, GALK inh, TSG101-PTAP inh)
COC(=O)c1cc(S(N)(=O)=O)ccc1OC	none (no result: B2AR arrestin ag, GALK inh, TSG101-PTAP inh)
Cc1oc(-c2ccccc2)nc1CCC(=O)c1ccc(CC2SC(=O)NC2=O)cc1 (stereo not drawn)	none (no result: B2AR arrestin ag, GALK inh, TSG101-PTAP inh)
